Assay results as given in PubChem BioAssay AID1159580 (chemical genetic matrix, 2015).
“And” between values parts separate entries of the source, which are not always exact repeats. Equal entries are not always repeated. Among all 5,500 compounds or so, about 2,000 (36%) were called active. Inconclusive results (about 18%) are left out. Cut-off read from the data, not from the text of the source: active = normalized growth mostly below about 0.91 (no sharp cut-off); inconclusive = no clear call, values can overlap the other calls; inactive = mostly above about 0.92. The list shows a part of the results.

Assay: chemical genetic growth profiling, strain panel (AID 1159580);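 note: tested at 20 µM; growth read once vehicle control cultures reached saturation at 30 °C; 1 = growth at the plate median or of vehicle wells; lower values mean less growth of the strain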
Details: S. cerevisiae deletion strains, growth OD

Measured: normalized growth

CC[n+]1c(-c2ccccc2)c2cc(N)ccc2c2ccc(N)cc21
active: locus YAL013W, strain DEP1, stronger effect = lower value 0.879 | locus YCL029C, strain bik1, stronger effect = lower value 0.664 | locus YDL035C, strain GPR1, stronger effect = lower value 0.703 | locus YDL134C, strain PPH21, stronger effect = lower value 0.776 | locus YDL185W, strain tfp1, stronger effect = lower value 0.853 | locus YDR101C, strain arx1, stronger effect = lower value 0.886 | locus YDR162C, strain NBP2, stronger effect = lower value 0.706 | locus YDR318W, strain mcm21, stronger effect = lower value 0.885 | locus YDR388W, stronger effect = lower value 0.859 | locus YDR502C, strain sam2, stronger effect = lower value 0.801 | locus YEL061C, strain CIN8, stronger effect = lower value 0.766 | locus YER167W, strain BCK2, stronger effect = lower value 0.756 | locus YGL078C, strain dbp3, stronger effect = lower value 0.898 | locus YGL086W, strain mad1, stronger effect = lower value 0.856 | locus YGL248W, strain PDE1, stronger effect = lower value 0.845 | locus YGR135W, strain pre9, stronger effect = lower value 0.872 | locus YHR030C, strain SLT2, stronger effect = lower value 0.906 and 0.85 | locus YHR079C, strain IRE1 (second series), stronger effect = lower value 0.857 | locus YHR079C, strain IRE1, stronger effect = lower value 0.832 | locus YHR129C, strain ARP1, stronger effect = lower value 0.895 | locus YHR200W, strain rpn10, stronger effect = lower value 0.864 | locus YIL066C, strain RNR3, stronger effect = lower value 0.827 | locus YIL073C, strain SPO22, stronger effect = lower value 0.662 | locus YIL125W, strain kgd1, stronger effect = lower value 0.88 | locus YIR030C, strain dcg1, stronger effect = lower value 0.889 | locus YJL095W, strain BCK1, stronger effect = lower value 0.79 and 0.852 | locus YJL134W, strain LCB3, stronger effect = lower value 0.924 | locus YJL168C, strain set2, stronger effect = lower value 0.915 | locus YJL187C, strain SWE1 (second series), stronger effect = lower value 0.819 | locus YJR043C, strain POL32, stronger effect = lower value 0.687 | locus YJR066W, strain TOR1, stronger effect = lower value 0.773
inactive: locus YAL021C, strain ccr4, stronger effect = lower value 0.918 | locus YAL026C, strain drs2, stronger effect = lower value 0.966 | locus YAL030W, strain snc1, stronger effect = lower value 0.971 | locus YBL061C, strain skt5, stronger effect = lower value 0.974 | locus YBR009C, strain hhf1, stronger effect = lower value 0.966 | locus YBR021W, strain FUR4, stronger effect = lower value 1.06 | locus YBR023C, strain chs3, stronger effect = lower value 0.979 | locus YBR171W, strain sec66, stronger effect = lower value 0.977 | locus YBR229C, strain ROT2, stronger effect = lower value 0.952 | locus YBR231C, strain swc5, stronger effect = lower value 0.966 | locus YBR279W, strain paf1, stronger effect = lower value 0.947 | locus YCL011C, strain gbp2, stronger effect = lower value 0.981 | locus YCL016C, strain dcc1, stronger effect = lower value 0.943 | locus YCL069W, strain vba3, stronger effect = lower value 0.959 | locus YCR088W, strain abp1, stronger effect = lower value 0.954 | locus YDL005C, strain med2, stronger effect = lower value 0.99 | locus YDL040C, strain nat1, stronger effect = lower value 0.969 | locus YDL074C, strain BRE1, stronger effect = lower value 0.822 | locus YDL101C, strain DUN1, stronger effect = lower value 0.93 | locus YDL192W, strain arf1, stronger effect = lower value 0.922 | locus YDR001C, strain nth1, stronger effect = lower value 0.953 | locus YDR069C, strain doa4, stronger effect = lower value 0.974 | locus YDR137W, strain rgp1, stronger effect = lower value 0.997 | locus YDR159W, strain sac3, stronger effect = lower value 1.02 | locus YDR195W, strain ref2 1.04 | locus YDR297W, strain sur2, stronger effect = lower value 0.954 | locus YDR334W, strain swr1, stronger effect = lower value 0.957 | locus YDR335W, strain msn5, stronger effect = lower value 0.983 | locus YDR392W, strain spt3, stronger effect = lower value 0.965 | locus YEL003W, strain gim4, stronger effect = lower value 0.956 | locus YEL037C, strain rad23, stronger effect = lower value 0.965 | locus YEL061C, strain CIN8 (second series), stronger effect = lower value 0.946 | locus YER015W, strain faa2, stronger effect = lower value 0.97 | locus YER016W, strain bim1, stronger effect = lower value 0.953 | locus YER110C, stronger effect = lower value 0.967 | locus YER111C, strain swi4, stronger effect = lower value 0.939 | locus YER155C, strain BEM2 (second series), stronger effect = lower value 0.939 | locus YER155C, strain BEM2, stronger effect = lower value 0.937 | locus YFR010W, strain ubp6, stronger effect = lower value 0.97 | locus YGL167C, strain pmr1, stronger effect = lower value 0.986 | locus YGL173C, strain kem1, stronger effect = lower value 0.96 | locus YGL227W, strain vid30, stronger effect = lower value 0.975 | locus YGL240W, strain doc1, stronger effect = lower value 1.01 | locus YGL253W, strain hxk2, stronger effect = lower value 0.94 | locus YGR252W, strain gcn5, stronger effect = lower value 0.94 | locus YHR013C, strain ard1, stronger effect = lower value 0.988 | locus YHR027C, strain rpn1, stronger effect = lower value 0.954 | locus YHR094C, strain hxt1, stronger effect = lower value 0.925 | locus YHR142W, strain chs7, stronger effect = lower value 0.974 | locus YJL092W, strain hpr5, stronger effect = lower value 0.946 | locus YJL095W, strain BCK1 (second series), stronger effect = lower value 0.979 | locus YJL115W, strain asf1, stronger effect = lower value 0.926 | locus YJL129C, strain trk1, stronger effect = lower value 1.08 | locus YJL154C, strain vps35, stronger effect = lower value 0.949 | locus YJL164C, strain tpk1, stronger effect = lower value 0.963 | locus YJL166W, strain qcr8, stronger effect = lower value 0.993 | locus YJL187C, strain SWE1, stronger effect = lower value 0.995
